Test results as given in PubChem BioAssay AID1159580 (chemical genetic matrix, 2015).
Hit rate of the full screen: of about 5,500 compounds, about 2,000 (36%) were called active. Not shown: some 18% with an inconclusive outcome. Rule as the data show it: active = normalized growth mostly below about 0.91 (no sharp cut-off); inconclusive = no clear call, values can overlap the other calls; inactive = mostly above about 0.92. The list shows a part of the results.

Experiment: chemical genetic growth profiling, strain panel (AID 1159580);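 also: tested at 20 µM; growth read once vehicle control cultures reached saturation at 30 °C; 1 = growth at the plate median or of vehicle wells; lower values mean less growth of the strain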
Settings: S. cerevisiae deletion strains, growth OD
[1] = locus YHR030C, strain SLT2, hits give low values
[2] = locus YGR078C, strain PAC10, hits give low values
[3] = locus YNL153C, strain GIM3, hits give low values
[4] = locus YPL055C, strain LGE1, hits give low values
[5] = locus YPL241C, strain CIN2, hits give low values

Measured: normalized growth

O=C[C@H](O)[C@@H](O)[C@H](O)CO
inactive: [1] 1.04 | locus YHR079C, strain IRE1, hits give low values 1.06 | locus YJL095W, strain BCK1, hits give low values 1.06 | locus YJR066W, strain TOR1, hits give low values 0.998 | locus YLR113W, strain HOG1, hits give low values 1.07 | locus YNL183C, strain NPR1, hits give low values 1.03 | locus YOR231W, strain MKK1, hits give low values 1.09 | locus YPL256C, strain CLN2, hits give low values 1.02

Clc1ccc2ocnc2c1
inactive: locus YAL013W, strain DEP1, hits give low values 1.01 | locus YBR229C, strain ROT2, hits give low values 1.01 | locus YDL101C, strain DUN1, hits give low values 1 | locus YDR150W, strain NUM1, hits give low values 0.95 | locus YEL061C, strain CIN8, hits give low values 1.01 | [2] 1 | locus YGR229C, strain SMI1, hits give low values 1.01 | [1] 1.05 | locus YHR087W, strain rtc3, hits give low values 0.996 | locus YJR043C, strain POL32, hits give low values 0.931 | locus YJR075W, strain HOC1, hits give low values 0.999 | locus YKL190W, strain CNB1, hits give low values 1.02 | locus YLR039C, strain RIC1, hits give low values 1.02 | locus YLR058C, strain SHM2 (second series), hits give low values 1 | locus YLR085C, strain ARP6, hits give low values 0.997 | locus YLR262C, strain YPT6, hits give low values 1.08 | locus YML094W, strain GIM5, hits give low values 0.999 | locus YMR219W, strain ESC1, hits give low values 1.01 | locus YMR263W, strain SAP30, hits give low values 1.01 | locus YNL128W, strain TEP1, hits give low values 1.02 | [3] 0.996 | locus YNL298W, strain CLA4 (second series), hits give low values 1.04 | locus YNL322C, strain KRE1, hits give low values 1.01 | locus YNR030W, strain Alg12, hits give low values 1 | locus YOL006C, strain TOP1, hits give low values 1.09 | [4] 0.906 | [5] 1.01 | locus YPR135W, strain CTF4, hits give low values 1.08

CC(C)NCC(O)COc1ccc(CCOCC2CC2)cc1 (stereo not drawn)
inactive: locus YAL040C, strain CLN3, hits give low values 1.05 | locus YCL061C, strain MRC1 (second series), hits give low values 1 | locus YER002W, strain NOP16, hits give low values 1.03 | [2] 0.994 | locus YMR307W, strain GAS1, hits give low values 0.998 | [3] 1.01 | locus YNL175C, strain NOP13, hits give low values 1.02 | locus YNL197C, strain WHI3, hits give low values 1.03 | locus YNL224C, strain SQS1, hits give low values 1.01 | locus YOR083W, strain WHI5 (second series), hits give low values 1.05 | [4] 0.998 | [5] 1
